In ChEMBL document CHEMBL3988442, “University of Dundee, Small-Polar-MMV Screening Library” (2021) one finds Percent Effect data, which are given here for 5 molecules.

For some assays here: Results with a measured potency or affinity are listed apart.

Holding throughout (set-up): scale not given: direction of the effect not stated beside the values
In assay [1] the target is Protein translocase subunit SecA (Escherichia coli (strain K12)) (UniProt P10408). In words: Assay to Identify E. coli SecA ATPase Inhibitors. The assay is classed as functional. The note with it: 30 µM.
In assay [2] the target is T1, Ubiquitin-activating enzyme e1, putative (Leishmania donovani (strain BPK282A1)) (UniProt E9BSI1).
T1 sequence (whole entry): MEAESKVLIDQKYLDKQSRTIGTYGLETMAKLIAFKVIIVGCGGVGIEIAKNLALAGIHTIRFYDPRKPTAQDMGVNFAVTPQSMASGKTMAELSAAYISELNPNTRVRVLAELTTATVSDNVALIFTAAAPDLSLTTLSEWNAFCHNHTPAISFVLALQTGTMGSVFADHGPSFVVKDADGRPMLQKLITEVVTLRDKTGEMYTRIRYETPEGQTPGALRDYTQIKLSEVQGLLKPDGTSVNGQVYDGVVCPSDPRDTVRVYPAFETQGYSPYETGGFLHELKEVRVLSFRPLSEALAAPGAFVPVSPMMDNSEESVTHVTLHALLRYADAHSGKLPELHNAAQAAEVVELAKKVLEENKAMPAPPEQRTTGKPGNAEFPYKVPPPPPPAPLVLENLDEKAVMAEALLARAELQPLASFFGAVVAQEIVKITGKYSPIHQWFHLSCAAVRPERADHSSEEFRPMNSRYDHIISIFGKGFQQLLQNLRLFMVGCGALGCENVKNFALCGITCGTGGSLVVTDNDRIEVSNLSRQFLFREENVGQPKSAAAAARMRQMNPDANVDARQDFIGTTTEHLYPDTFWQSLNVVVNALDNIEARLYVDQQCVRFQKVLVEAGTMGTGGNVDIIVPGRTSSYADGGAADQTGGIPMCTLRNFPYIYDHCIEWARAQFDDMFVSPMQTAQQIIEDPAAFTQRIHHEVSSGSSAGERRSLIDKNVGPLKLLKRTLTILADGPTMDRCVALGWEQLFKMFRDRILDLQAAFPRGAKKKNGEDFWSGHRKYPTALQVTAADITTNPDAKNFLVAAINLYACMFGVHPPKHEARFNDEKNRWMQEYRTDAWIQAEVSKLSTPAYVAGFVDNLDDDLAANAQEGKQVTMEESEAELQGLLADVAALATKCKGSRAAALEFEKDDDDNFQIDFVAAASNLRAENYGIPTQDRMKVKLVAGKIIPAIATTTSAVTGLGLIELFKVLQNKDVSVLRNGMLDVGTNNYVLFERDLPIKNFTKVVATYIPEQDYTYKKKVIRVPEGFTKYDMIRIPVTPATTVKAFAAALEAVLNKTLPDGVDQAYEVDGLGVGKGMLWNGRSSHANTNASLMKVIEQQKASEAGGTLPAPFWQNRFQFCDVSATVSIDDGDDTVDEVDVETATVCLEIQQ
In words: Leishmania donovani Ubiquitin Activating Enzyme (LdE1). The assay is classed as functional. The note with it: 30 µM.

The target of assay [3] is T2, Aspartate--tRNA(Asp/Asn) ligase (Mycobacterium tuberculosis (strain ATCC 25618 / H37Rv)) (UniProt P9WFW3). Also: in the data most compounds retested in dose-response had high values.
T2 sequence (whole entry): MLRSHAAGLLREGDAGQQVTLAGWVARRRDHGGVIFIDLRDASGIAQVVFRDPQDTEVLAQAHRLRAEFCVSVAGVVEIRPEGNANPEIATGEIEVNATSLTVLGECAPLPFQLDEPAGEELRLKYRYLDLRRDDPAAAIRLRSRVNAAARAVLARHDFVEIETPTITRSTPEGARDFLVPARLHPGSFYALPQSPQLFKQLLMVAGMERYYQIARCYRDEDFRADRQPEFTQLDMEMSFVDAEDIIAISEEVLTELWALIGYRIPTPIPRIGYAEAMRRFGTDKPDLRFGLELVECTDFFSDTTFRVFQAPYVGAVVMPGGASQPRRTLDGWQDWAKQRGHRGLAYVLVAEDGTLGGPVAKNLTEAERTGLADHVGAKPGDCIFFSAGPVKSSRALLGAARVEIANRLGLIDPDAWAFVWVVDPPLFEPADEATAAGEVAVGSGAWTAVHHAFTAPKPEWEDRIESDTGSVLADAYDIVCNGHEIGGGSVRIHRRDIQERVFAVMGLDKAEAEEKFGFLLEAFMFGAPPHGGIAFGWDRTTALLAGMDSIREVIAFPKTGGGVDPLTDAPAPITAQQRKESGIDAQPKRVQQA
Put plainly: Assay for Asp RNA synthetase-1 from Mycobacterium tuberculosis. The assay is classed as functional. The note with it: 30 µM.

Assay [4] addresses AMP-activated protein kinase, AMPK (Homo sapiens) (UniProt P54646+O43741+P54619+Q9UGJ0+Q9Y478+Q13131+Q9UGI9). In words: AMP-dependent Kinase enzyme assay. An in vitro enzyme assay that detects ADP turnover that is directly proportional to AMPK activity. This uses naive AMPK that is activated during the assay with MK-8722. The assay is classed as functional. The note with it: 30 µM.

Assay [5] has as its target Sialic acid-binding Ig-like lectin 9 (Homo sapiens) (UniProt Q9Y336). In words: Hs-Siglec9 ALPHAscreen SOP 20170721. The note with it: 10 µM.
For assay [6], the system named is Trypanosoma cruzi. Put plainly: Trypanosoma cruzi phosphomannomutase and mannose-1-phosphate guanylyltransferase assay. In kind it is functional. The following applies: 10 µM.
Assay [7] has as its target T3, Arginase-2, mitochondrial (Homo sapiens) (UniProt P78540).
T3 sequence (whole entry): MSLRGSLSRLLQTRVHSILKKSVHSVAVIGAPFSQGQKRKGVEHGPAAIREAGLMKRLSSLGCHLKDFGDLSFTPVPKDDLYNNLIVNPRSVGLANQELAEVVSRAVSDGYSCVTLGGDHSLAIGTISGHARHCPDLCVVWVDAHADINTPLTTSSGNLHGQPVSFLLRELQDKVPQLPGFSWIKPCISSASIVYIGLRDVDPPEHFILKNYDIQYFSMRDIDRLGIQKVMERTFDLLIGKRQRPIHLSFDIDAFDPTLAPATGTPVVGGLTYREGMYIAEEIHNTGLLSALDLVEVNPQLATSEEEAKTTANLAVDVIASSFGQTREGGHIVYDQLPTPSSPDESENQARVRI
In words: in vitro enzyme assay to detect the production of urea directly proportional to the activity of Arginase II. Also: in the data most compounds retested in dose-response had high values. In kind it is functional. The note with it: 33.3 µM.

In assay [8] the target is T4, Proteasome subunit beta (Trypanosoma cruzi) (UniProt O96673).
T4 sequence (whole entry): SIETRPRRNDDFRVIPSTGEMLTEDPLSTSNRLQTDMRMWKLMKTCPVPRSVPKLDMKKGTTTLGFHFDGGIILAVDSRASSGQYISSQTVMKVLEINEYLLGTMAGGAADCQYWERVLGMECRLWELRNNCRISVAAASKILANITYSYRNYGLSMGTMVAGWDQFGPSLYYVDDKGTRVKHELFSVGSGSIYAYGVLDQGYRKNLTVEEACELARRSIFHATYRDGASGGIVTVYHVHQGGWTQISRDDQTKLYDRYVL
In words: Trypanosoma cruzi proteasome chymotrypsin-like activity (TcProtChymo) assay. Also: in the data most compounds retested in dose-response had high values. In kind it is functional. The following applies: 9.37 µM.

The species named for assay [9] is Homo sapiens. In words: To identify inhibition of the IFN signalling (Jak-Stat) pathway via expression of an eGFP reporter gene under the control of an IFN-stimulated response element (ISRE) containing MxA promoter. In kind it is functional. The note with it: 30 µM.
Assay [10] deals with Shiga toxin 2 (Escherichia coli O157:H7) (UniProt P09385+P09386). Put plainly: E. coli 0.157:H7 Shiga Toxin SOP - stx2 screening assay. The assay is classed as functional. The following applies: 30 µM.
The target of assay [11] is T5, Tyrosyl-tRNA synthetase, putative (Trypanosoma cruzi (strain CL Brener)) (UniProt Q4DSP6).
T5 sequence (whole entry): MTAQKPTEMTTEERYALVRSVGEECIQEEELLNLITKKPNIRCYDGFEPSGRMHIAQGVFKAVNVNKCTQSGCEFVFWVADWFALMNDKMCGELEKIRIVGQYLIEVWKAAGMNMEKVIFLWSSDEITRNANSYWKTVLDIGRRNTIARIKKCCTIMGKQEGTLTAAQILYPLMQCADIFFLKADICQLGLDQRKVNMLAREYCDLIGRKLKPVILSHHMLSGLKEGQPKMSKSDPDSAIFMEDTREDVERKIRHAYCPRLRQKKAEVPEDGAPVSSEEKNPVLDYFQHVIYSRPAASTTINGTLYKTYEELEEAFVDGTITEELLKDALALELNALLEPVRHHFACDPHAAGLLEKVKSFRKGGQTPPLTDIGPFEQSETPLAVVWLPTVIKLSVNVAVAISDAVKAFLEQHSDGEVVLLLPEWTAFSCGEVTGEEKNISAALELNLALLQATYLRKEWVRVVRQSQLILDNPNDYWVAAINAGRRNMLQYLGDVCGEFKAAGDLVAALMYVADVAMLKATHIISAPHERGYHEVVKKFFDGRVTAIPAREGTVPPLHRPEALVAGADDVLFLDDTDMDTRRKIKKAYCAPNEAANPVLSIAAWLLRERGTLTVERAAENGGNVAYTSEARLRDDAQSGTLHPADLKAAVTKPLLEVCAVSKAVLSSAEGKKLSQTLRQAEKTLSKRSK
Put plainly: Trypanosoma cruzi tyrosyl tRNA synthetase (TcYRS) _High Tyrosine SOP. Also: in the data most compounds retested in dose-response had high values. The assay is classed as functional. The note with it: 30 µM.

Assay [12] has as its target T5, Tyrosyl-tRNA synthetase, putative (Trypanosoma cruzi (strain CL Brener)). In words: Trypanosoma cruzi tyrosyl tRNA synthetase (TcYRS) SOP. In kind it is functional. The note with it: 30 µM.
In assay [13] the target is Chromo domain-containing protein 1 (Saccharomyces cerevisiae (strain ATCC 204508 / S288c) (Baker's yeast)) (UniProt P32657). In words: ScCHD-1 Enzyme Inhibition Assay. Also: in the data most compounds retested in dose-response had high values. In kind it is functional. The note with it: 30 µM.
Chain of Chromo domain-containing protein 1 (Saccharomyces cerevisiae (strain ATCC 204508 / S288c) (Baker's yeast)) (P32657 whole entry, the tested form may be a part): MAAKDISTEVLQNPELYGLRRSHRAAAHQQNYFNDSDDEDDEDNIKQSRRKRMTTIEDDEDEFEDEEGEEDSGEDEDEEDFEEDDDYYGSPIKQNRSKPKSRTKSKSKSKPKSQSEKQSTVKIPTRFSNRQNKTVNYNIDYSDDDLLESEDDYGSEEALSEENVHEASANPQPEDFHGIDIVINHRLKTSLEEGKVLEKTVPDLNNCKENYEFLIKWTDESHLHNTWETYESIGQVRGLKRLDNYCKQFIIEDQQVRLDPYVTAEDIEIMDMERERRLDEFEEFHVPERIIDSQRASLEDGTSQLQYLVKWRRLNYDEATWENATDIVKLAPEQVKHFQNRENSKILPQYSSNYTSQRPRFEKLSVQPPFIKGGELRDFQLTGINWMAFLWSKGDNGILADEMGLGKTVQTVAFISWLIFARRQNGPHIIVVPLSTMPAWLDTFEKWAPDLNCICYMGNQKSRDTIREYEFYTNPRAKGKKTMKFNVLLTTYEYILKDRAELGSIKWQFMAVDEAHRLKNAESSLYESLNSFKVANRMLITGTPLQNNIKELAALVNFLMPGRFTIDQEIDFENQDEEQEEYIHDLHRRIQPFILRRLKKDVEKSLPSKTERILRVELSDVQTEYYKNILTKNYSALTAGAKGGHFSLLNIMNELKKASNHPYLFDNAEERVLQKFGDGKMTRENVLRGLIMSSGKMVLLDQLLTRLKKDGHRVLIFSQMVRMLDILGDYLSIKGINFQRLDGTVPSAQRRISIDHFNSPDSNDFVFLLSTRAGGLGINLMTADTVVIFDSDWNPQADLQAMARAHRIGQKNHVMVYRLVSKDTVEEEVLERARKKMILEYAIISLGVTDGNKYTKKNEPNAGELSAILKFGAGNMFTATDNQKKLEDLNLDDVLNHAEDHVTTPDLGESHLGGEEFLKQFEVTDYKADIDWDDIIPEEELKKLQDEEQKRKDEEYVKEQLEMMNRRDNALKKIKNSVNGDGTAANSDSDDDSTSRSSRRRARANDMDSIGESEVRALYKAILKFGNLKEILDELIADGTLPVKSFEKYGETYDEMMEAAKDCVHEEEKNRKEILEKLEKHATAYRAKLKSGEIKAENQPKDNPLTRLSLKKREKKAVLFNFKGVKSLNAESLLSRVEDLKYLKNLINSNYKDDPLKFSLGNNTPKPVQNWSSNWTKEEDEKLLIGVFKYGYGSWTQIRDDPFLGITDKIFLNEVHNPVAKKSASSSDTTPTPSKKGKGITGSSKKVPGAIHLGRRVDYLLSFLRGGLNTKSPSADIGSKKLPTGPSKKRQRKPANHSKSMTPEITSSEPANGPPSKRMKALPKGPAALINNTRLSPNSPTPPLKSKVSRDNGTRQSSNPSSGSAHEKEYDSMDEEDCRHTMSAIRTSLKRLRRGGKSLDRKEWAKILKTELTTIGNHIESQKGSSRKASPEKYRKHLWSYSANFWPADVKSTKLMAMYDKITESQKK

Chain of Sialic acid-binding Ig-like lectin 9 (Homo sapiens) (Q9Y336 whole entry): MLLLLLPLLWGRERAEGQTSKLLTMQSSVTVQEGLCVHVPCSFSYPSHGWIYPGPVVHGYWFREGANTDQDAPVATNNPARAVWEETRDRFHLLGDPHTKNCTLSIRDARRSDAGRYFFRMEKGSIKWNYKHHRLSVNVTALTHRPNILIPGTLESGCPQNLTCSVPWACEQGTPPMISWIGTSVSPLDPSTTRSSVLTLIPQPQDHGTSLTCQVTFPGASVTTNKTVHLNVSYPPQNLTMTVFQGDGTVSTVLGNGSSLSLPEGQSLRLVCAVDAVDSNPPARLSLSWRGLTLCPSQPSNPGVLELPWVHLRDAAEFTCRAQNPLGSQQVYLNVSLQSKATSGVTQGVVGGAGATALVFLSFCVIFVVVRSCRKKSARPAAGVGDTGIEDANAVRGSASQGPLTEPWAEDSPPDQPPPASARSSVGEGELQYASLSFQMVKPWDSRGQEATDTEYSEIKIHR
Chain of Protein translocase subunit SecA (Escherichia coli (strain K12)) (P10408 whole entry): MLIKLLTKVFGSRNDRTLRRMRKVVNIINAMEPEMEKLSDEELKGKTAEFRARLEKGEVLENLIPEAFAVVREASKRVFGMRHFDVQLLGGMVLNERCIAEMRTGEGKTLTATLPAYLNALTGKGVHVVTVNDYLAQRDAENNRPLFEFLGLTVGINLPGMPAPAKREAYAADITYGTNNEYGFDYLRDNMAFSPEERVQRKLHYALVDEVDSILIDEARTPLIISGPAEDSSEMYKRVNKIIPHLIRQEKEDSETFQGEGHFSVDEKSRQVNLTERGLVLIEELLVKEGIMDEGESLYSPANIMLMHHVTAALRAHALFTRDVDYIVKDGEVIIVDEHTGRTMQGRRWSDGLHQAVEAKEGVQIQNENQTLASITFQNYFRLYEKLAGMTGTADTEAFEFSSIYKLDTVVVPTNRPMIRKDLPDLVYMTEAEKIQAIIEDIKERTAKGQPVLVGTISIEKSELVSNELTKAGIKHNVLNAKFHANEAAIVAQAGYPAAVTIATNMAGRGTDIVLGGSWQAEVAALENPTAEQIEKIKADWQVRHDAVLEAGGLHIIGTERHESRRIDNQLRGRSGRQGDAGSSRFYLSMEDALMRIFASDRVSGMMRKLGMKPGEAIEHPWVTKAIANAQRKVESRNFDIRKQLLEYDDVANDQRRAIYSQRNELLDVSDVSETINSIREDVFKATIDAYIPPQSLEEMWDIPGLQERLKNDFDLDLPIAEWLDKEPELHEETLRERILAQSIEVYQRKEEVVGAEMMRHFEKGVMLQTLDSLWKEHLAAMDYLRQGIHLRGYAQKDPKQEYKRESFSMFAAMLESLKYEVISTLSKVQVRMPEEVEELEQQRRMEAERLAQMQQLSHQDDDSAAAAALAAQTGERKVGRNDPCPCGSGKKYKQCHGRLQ

In the case of `CC(c1ccc(F)cc1)N1CCN(Cc2ccc(C#N)cc2)CC1` (stereo not given), the Percent Effect was -5.23% in assay [1]; 13.5% in [2]; -0.88% in assay [3]; -5.75% in assay [4]; 2.94% in [5]; -4.81% in assay [6]. In addition, the Percent Effect in assay [7] is -0.401%; in assay [8] it was 7.57%; in assay [9], 18.8%; in [10] it was 24.7%; in [11] it was 4.43%; in [12] it was 13.6%. Besides, in assay [13], the Percent Effect was -5.01%.
With `c1ccc(OC[C@@H]2CCC[C@@]23CNCCO3)nc1`, the Percent Effect is -2.73% in assay [1]; 5.41% in assay [2]; 9.49% in assay [3]; 130% in [4]; -8.96% in assay [5]; -4.79% in assay [6]. Moreover, the Percent Effect was -7.33% in assay [7]; 17.9% in [8]; 24.8% in assay [9]; -5.1% in [10]; 1.08% in assay [11]; 2.56% in assay [12]. Besides, the Percent Effect in [13] was -0.951%.
For the molecule `CC(C)CN1CCC2(C1)CN(c1ncccn1)C2`, the Percent Effect was -1.21% in assay [1]; 13.3% in assay [2]; 3.02% in assay [3]; 6.7% in assay [4]; -5.1% in assay [5]; -3.15% in assay [6]. Besides, the Percent Effect was -3.03% in assay [7]; 10.3% in [8]; 5.15% in assay [9]; -15.1% in assay [10]; 5.32% in [11]; 11.5% in assay [12]. The Percent Effect in assay [13] is -4.75%.
For `NC(=O)N1C[C@H]2CN(Cc3nccs3)C[C@H]2C1`, the Percent Effect in assay [1] was 0.982%; in [2], 10.8%; in [3] it was 2.58%; in assay [4], 9.05%; in assay [5], -13%; in assay [6], -3.62%. Besides, the Percent Effect in [7] is 1.59%; in assay [8], 16.6%; in assay [9], 5.62%; in assay [10], -3.75%; in assay [11], 3.24%; in assay [12], 12.8%. In addition, in assay [13], the Percent Effect is -3.89%.
Turning to `c1ccc(CN2C[C@@H]3CCCO[C@@H]3[C@H](Nc3ccccn3)C2)nc1`, the Percent Effect in [1] is -6.38%; in assay [2] it was 5.41%; in [3], 3.79%; in [4], -2.17%; in assay [5], 3.76%; in [6] it was 0.88%. The Percent Effect in assay [7] was 3.23%; in assay [8] it was 8.15%; in assay [9], -12.7%; in assay [10] it was 8.28%; in assay [11] it was 6.45%; in [12] it was 16.1%. For the same molecule, the Percent Effect in assay [13] is -2.77%.
